Data from PubChem BioAssay.
Inconclusive results are not listed. For some of these results: Entries with a potency or affinity are not part of this list. The source made the active and inactive calls. No stated cut-off is given here; in the data, active means fluorescence slope change above about 50%; inconclusive means mostly about 31% to 49%; inactive means weaker than that.

Experiments:
[1] = molecular target: ATP-dependent translocase ABCB1 (Homo sapiens) (UniProt P08183); test: MDR1 (ABCB1) efflux transporter inhibition, cell-based (AID 377); settings: MDR1-expressing cells, fluorescent substrate accumulation slope; stronger effect = higher value; concentration not given here
ATP-dependent translocase ABCB1 (Homo sapiens), sequence (P08183 whole entry, looked up): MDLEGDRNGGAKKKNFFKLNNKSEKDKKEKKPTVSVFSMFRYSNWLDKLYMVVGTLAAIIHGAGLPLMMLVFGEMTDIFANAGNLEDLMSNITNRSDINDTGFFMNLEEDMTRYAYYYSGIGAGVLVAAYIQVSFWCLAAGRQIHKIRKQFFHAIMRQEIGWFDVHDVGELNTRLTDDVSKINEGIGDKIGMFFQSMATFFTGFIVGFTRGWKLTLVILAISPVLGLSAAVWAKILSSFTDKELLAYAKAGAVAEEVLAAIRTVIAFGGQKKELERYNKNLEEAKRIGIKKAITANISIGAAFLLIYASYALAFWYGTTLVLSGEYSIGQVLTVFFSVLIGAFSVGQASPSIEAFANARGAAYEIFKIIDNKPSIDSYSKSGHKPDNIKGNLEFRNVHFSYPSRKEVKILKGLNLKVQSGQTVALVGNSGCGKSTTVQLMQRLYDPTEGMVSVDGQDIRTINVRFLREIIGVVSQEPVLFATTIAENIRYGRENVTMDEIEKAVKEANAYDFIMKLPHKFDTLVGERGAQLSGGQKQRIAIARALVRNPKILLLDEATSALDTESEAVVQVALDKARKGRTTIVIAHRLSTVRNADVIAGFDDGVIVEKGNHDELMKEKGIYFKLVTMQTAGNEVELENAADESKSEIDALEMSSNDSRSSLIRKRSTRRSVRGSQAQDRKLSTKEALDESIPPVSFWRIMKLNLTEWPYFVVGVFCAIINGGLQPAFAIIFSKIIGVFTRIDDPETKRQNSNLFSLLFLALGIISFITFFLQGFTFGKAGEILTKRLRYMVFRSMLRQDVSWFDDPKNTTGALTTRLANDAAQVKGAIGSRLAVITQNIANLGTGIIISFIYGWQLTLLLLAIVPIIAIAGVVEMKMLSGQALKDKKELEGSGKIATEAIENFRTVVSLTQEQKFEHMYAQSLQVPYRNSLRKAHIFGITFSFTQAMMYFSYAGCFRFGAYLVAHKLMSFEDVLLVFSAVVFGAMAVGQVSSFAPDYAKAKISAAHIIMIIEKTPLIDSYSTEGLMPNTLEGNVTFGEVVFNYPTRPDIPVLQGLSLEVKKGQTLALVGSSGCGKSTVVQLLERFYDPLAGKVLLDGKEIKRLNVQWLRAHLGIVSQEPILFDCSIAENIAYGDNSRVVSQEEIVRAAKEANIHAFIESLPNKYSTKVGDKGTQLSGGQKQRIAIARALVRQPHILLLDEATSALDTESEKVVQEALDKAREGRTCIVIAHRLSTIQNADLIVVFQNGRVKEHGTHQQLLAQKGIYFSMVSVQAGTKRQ

[2] = polyglutamine-triggered caspase-3 activation inhibitors, cell-based (AID 1583); settings: polyglutamine-induced caspase-3 activation, cell assay; stronger effect = higher value;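 tested at 10 µM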
[3] = suppressors of polyQ aggregation in yeast, 75Q-TubU reporter (AID 1593); settings: Yeast 75Q polyglutamine aggregation reporter
[4] = rescue of polyQ-huntingtin neuronal dysfunction in worms, whole organism, C. elegans mechanosensory neurons, N-terminal huntingtin (AID 1599); settings: touch response, stronger effect = higher value
[5] = inhibitors of mitochondrial cytochrome c release, biochemical, purified mitochondria (AID 1603); settings: stronger effect = lower value;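 further: mouse liver mitochondria challenged with calcium chloride; signal normalized to the plate average as 100%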
[6] = inhibitors of polyQ protein aggregation (AID 1604); settings: polyglutamine-induced protein aggregation inhibition assay; stronger effect = higher value; tested at 2.5 µM

SMILES	fluorescence slope change [1]	inhibition [2] [%]	score [3]	rescue above control [4]	cytochrome c release ratio [5]	inhibition of aggregation [6] [%]
c1ccc(CN(CC2=NCCN2)c2ccccc2)cc1	118% (active)	9.99	1.33	-13.1	1.08	71.4
Cc1cc(N)c2ccccc2[n+]1CCCCCCCCCC[n+]1c(C)cc(N)c2ccccc21	97.9% (active)	-13.3	0.06	-0.23	6.78	43.1
CN1CCN2c3ccccc3Cc3ccccc3C2C1 (stereo not given)	67.1% (active)	-9.95	1.13	36.1	0.7	60.7
O=C(O)c1ccccc1C(=O)Nc1ccc(S(=O)(=O)Nc2nccs2)cc1	52.9% (active)	-4.35	1.11	-3.35	0.81	12.9
Cc1ccccc1OCC(O)CO (stereo not given)	59.3% (active)	20.6	1.31	-6.62	1.09	70.4
CC(=O)Nc1ccc(OCC(O)CNC(C)C)cc1 (stereo not given)	57.7% (active)	19.6	1	6.87	0.77	66.7
CCOC(=O)[C@H](CCc1ccccc1)N[C@@H](C)C(=O)N1CCC[C@H]1C(=O)O	54.7% (active)	21.1	1.21	6.04	1.13	72.2
C[N+]12CCC(CC1)C(OC(=O)C(O)(c1ccccc1)c1ccccc1)C2 (stereo not given)	27.6% (inactive)	10.9	1.31	14.7	1.79	73.8
CCCCOc1ccc(OCCCN2CCOCC2)cc1	29.5% (inactive)	9.28	1.09	8.67	0.73	65
CC[C@]12CCCN3CCc4c(n(c5ccccc45)C(=O)C1)[C@@H]32	12.1% (inactive)	11.5	1.49	15.2	1.06	76
CC(C)(Sc1cc(C(C)(C)C)c(O)c(C(C)(C)C)c1)Sc1cc(C(C)(C)C)c(O)c(C(C)(C)C)c1	6.4% (inactive)	-32.2	0.29	-10.5	0.46	23.1
C1CCC(C(CC2CCCCN2)C2CCCCC2)CC1 (stereo not given)	352% (active)	57.7	0.35	-18	1.56	83.1
C[N+](C)(C)CCOC(N)=O	12.8% (inactive)	19.3	1.38	2.63	0.77	60.9
COc1cc2nc(N3CCN(C(=O)C4COc5ccccc5O4)CC3)nc(N)c2cc1OC (stereo not given)	75.1% (active)					
C=CC(N)CCC(=O)O (stereo not given)	52.2% (active)					
CN1CCC(=C2c3ccccc3CC(=O)c3sccc32)CC1	20.2% (inactive)	9.78	1.65	1.84	1.14	57.6
CO[C@]12C[C@@H](COC(=O)c3cncc(Br)c3)CN(C)[C@@H]1Cc1cn(C)c3cccc2c13	159% (active)	2.79	0.99	12.5	0.85	65.4
CC1=NN(c2ccccc2)C(=O)C1		-19.6	1.27		0.94	10.2
Cc1cc(C(C)(C)C)c(O)c(C)c1CC1=NCCN1	75.3% (active)	-9.11	1.29	2.64	0.88	6.98
NS(=O)(=O)c1cc(C(=O)O)c(NCc2ccco2)cc1Cl	19.9% (inactive)	10.9	1.37	-8.35	0.82	3.24
COc1ccc(NS(=O)(=O)c2ccc(N)cc2)nn1	-40.8% (inactive)	24	1.56	12.3	0.95	-3.03
CCOc1ccc(Cc2nccc3cc(OCC)c(OCC)cc23)cc1OCC	86.8% (active)	34.8	1.54	-2.91	1.13	-10.6
Cc1ccnc(NS(=O)(=O)c2ccc(N)cc2)n1	18.7% (inactive)	3.68	0.98	11.1	0.88	38
Cc1ccccc1N1C(=O)c2cc(S(N)(=O)=O)c(Cl)cc2NC1C (stereo not given)	79.4% (active)	19.1	1.21	6.73	0.86	4.55
Cc1c(N(C)CS(=O)(=O)O)c(=O)n(-c2ccccc2)n1C	12.6% (inactive)	-33.9	1.22	6.62	0.55	94.4
CCCCNc1ccc(C(=O)OCCN(C)C)cc1		3.42	1.3		0.87	21.1
O=C(O)CCC(=O)c1ccc(-c2ccccc2)cc1	81% (active)	1.96	-0.44	4.61	1	18.2
NC(N)=NCCN1CCCCCCC1	125% (active)	22.4	1.49	-4.52	1.17	35.2
O=C(OCC(O)CO)c1ccccc1Nc1ccnc2cc(Cl)ccc12 (stereo not given)	88.6% (active)	18.5	1.22	-8.14	1.02	23.8
